Active and inactive are the calls of the source. No rule for the calls is given here.

The assay has as its target Muscarinic acetylcholine receptor M4 (Homo sapiens) (UniProt P08173). Description: human M4 receptor potentiation, selectivity assay for M5 PAM project, CHO cells (AID 651925).

Muscarinic acetylcholine receptor M4 (Homo sapiens), sequence (P08173 whole entry, looked up): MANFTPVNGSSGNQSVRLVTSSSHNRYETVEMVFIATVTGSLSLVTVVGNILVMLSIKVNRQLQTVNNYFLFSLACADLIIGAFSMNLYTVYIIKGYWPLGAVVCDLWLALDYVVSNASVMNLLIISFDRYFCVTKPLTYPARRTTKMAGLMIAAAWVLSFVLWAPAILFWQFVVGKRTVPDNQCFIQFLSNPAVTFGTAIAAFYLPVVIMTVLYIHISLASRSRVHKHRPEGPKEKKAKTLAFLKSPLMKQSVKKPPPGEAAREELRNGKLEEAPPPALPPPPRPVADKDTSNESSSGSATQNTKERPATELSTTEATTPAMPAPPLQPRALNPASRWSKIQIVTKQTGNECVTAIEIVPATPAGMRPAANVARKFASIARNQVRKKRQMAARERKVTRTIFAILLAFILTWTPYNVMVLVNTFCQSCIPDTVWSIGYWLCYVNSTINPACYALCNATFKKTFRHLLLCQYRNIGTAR

As to `O=C1C(=O)N(CCOc2ccccc2)c2ccc(OC(F)(F)F)cc21`, the result was inactive.
